Results on 4 compounds are retold here after PubChem BioAssay (Tox21).

Assay [1] can be described thus: qHTS assay to identify small molecule agonists of the estrogen receptor alpha (ER-alpha) signaling pathway in the presence of an antagonist - cell viability counter screen (AID 1259386). Further: series mostly up to about 92 µM; nearly all actives have a fitted effect of over 30% in size. Summed up: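 Read-out: CellTiter-Fluor fluorescence after 1hr reagent incubation, measured in the same wells as the luciferase readout. VM7Luc4E2 cells were exposed to 15 compound concentrations with 10.0nM ICI-182,780 for 22hr at 37C.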
(In general: In qHTS, concentration-response curves come from the screen itself.)

Assay [2] concerns the target Progesterone receptor (Homo sapiens) (UniProt P06401). Description: qHTS assay to identify small molecule agonists of the progesterone receptor (PR) signaling pathway (AID 1346784; calls by dose curve; further: nearly all actives have a fitted effect of over 30% in size). The gist of the method:
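PR-UAS-bla HEK 293T cells carrying a UAS-driven beta-lactamase reporter were seeded in medium with 2% charcoal-stripped FBS, preincubated 6 hr at 37C, then exposed to compounds in DMSO for 16 hr; agonism was read by LiveBLAzer B/G FRET fluorescence.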

The target is the same in assay [3]. Description: qHTS assay to identify small molecule antagonists of the progesterone receptor (PR) signaling pathway (AID 1346795; active means well fitted inhibition curve with a large enough effect in the signal ratio in the repeat runs, not every such curve was filed as active; the % refers to the signal ratio; further: potency means the concentration at half of the fitted maximal effect). The gist of the method: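 PR-UAS-bla HEK293T cells carrying a UAS-driven beta-lactamase reporter were plated in medium with 2% charcoal-stripped FBS and rested 6 hr at 37C. Compounds were added with 1 nM R5020 (final) for 16 hr, then FRET substrate loaded 2 hr at room temperature.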

Assay [4] is described as follows: qHTS assay to identify small molecule agonists of the progesterone receptor (PR) signaling pathway - cell viability counter screen (AID 1346799; calls by dose curve; further: nearly all actives have a fitted effect of over 45% in size). The gist of the method:
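PR-UAS-bla HEK293T cells, 3,000 per well in medium with 2% charcoal-stripped FBS, were preincubated 6 hr at 37C, then exposed to compounds for 16 hr; viability was read as CellTiter-Glo luminescence after 30 min at room temperature.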

A short description of assay [5]: qHTS assay to identify small molecule antagonists of the TGF-beta/Smad signaling pathway - cell viability counter screen (AID 1346824). Further: nearly all actives have a fitted effect of over 50% in size. The gist of the method:
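Cytotoxicity counter-screen run in the same wells as the beta-lactamase Smad reporter read: CellTiter-Glo luminescence after 30 min at room temperature. HEK 293T SBE-bla cells had 5 hr compound exposure at 37 C with TGF-beta1 (0.25 ng/mL stock).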

The nature of assay [6]: qHTS assay to identify small molecule agonists of the TGF-beta/Smad signaling pathway - cell viability counter screen (AID 1346829). Further: top concentration of the series differs between compounds; nearly all actives have a fitted effect of over 45% in size. The gist of the method: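 SBE-bla HEK 293T cells plated overnight, compound exposure 5 hr at 37 C. Viability read in the same wells by CellTiter-Glo luminescence after 30 min at room temperature, following the beta-lactamase read.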
A short description of assay [7]: qHTS assay to identify small molecule agonists of the TGF-beta/Smad signaling pathway (AID 1346859; active means well fitted activation curve with a large enough effect in the signal ratio in the repeat runs, not every such curve was filed as active; the % refers to the signal ratio; further: series mostly up to about 77 µM). The gist of the method:
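HEK 293T cells stably carrying a beta-lactamase reporter driven by the Smad binding element were seeded overnight, exposed to DMSO-dissolved compounds for 5 hr at 37 C, 5% CO2, then loaded with FRET substrate for 2 hr at room temperature.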

The target in assay [8] is Thyrotropin-releasing hormone receptor (Homo sapiens) (UniProt P34981). Description: qHTS assay to identify small molecule antagonists of the thyrotropin-releasing hormone receptor (TRHR) signaling pathway (AID 1346877; active means well fitted inhibition curve with a large enough effect in the repeat runs, not every such curve was filed as active; further: series mostly up to about 51 µM). Summed up:
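HEK293/TRHR cells, 18 h, 37 °C; Ca2+ dye 2 h; cpd 5 min RT; TRH 1 nM final; fluorescence read 3 min, 1 s intervals; 15 concs, triplicate.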

Assay [9] has the same target. Description: qHTS assay to identify small molecule agonists of the thyrotropin-releasing hormone receptor (TRHR) signaling pathway (AID 1346891; calls by dose curve; further: series mostly up to about 58 µM). Summed up: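 TRHR-expressing HEK293 cells were plated 18 h at 37 °C/5% CO2, loaded with calcium dye 2 h at 37 °C, then given compound in DMSO; fluorescence was read kinetically for 3 min at 1 s intervals.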
The nature of assay [10]: Human pregnane X receptor (PXR) small molecule agonists, qHTS cell viability counter screen (AID 1346977). Further: nearly all actives have a fitted effect of over 50% in size. The gist of the method: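 PXR-Luc HepG2 cells in medium with 5% charcoal-stripped FBS were pre-incubated 5hr, then exposed to compounds for 24hr at 37C. Viability was read in the same wells by CellTiter-Fluor fluorescence, reagent added after 23hr with a 1hr incubation.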

Assay [11] is described as follows: Caspase-3/7 induction in HepG2 cells by small molecules, qHTS assay (AID 1346978). Further: nearly all actives have a fitted effect of over 15% in size. The gist of the method: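 Caspase-3/7 induction was measured by Caspase-Glo 3/7 luminescence (30 min, room temperature) after a 17 hr compound exposure of wild-type HepG2 cells seeded at 2,000 per well and pre-incubated 5 hr.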
Assay [12] in a line: Caspase-3/7 induction in CHO-K1 cells by small molecules, qHTS cell viability counter screen (AID 1346979). Further: nearly all actives have a fitted effect of over 35% in size. The gist of the method:
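Wild-type CHO-K1 cells were seeded at 1,500 per well, rested 5hr at 37 C, then exposed to compounds in DMSO. After 16hr, CellTiter-Fluor reagent was added and fluorescence read 1hr later as the viability measure.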

The nature of assay [13]: Caspase-3/7 induction in CHO-K1 cells by small molecules, qHTS assay (AID 1346980). Further: nearly all actives have a fitted effect of over 15% in size. Summed up: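 Luminescent Caspase-Glo 3/7 read (30min, room temperature) quantified apoptosis induction. Cells were wild-type CHO-K1, treated with compound for 17hr at 37 C and 5% CO2.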
The nature of assay [14]: Caspase-3/7 induction in HepG2 cells by small molecules, qHTS cell viability counter screen (AID 1346981). Further: series mostly up to about 92 µM; nearly all actives have a fitted effect of over 30% in size. Summed up:
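Fluorescence read-out of live-cell protease activity (CellTiter-Fluor) after 1 hr with reagent. This was measured in the same wells as the caspase-3/7 luminescence, on HepG2 cells exposed to DMSO-dissolved compounds for 16 hr at 37 C.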

The target of assay [15] is Cytochrome P450 2D6 (Homo sapiens) (UniProt P10635). Description: Cytochrome P450 Family 2 Subfamily D Member 6 (CYP2D6) small molecule antagonists: luciferase reporter qHTS assay (AID 1671196). Further: nearly all actives have a fitted effect of over 50% in size. Further: potency means the concentration at half of the fitted maximal effect. Summed up: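 Luminogenic proluciferin substrate, CYP2D6 enzyme; 10 min RT preincubation with compound, NADPH regeneration system added, 1 h RT. Stop/detection reagent, 20 min RT, luminescence read (RLU). Signal proportional to CYP activity.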
For orientation: A reporter such as luciferase makes a cellular process visible.

Assay [16] can be described thus: qHTS assay to identify small molecule antagonists of the progesterone receptor (PR) signaling pathway - cell viability counter screen (AID 1346798). Further: series mostly up to about 92 µM; nearly all actives have a fitted effect of over 50% in size. Summed up:
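PR-UAS-bla HEK293T cells in medium with 2% charcoal-stripped FBS were treated with compounds plus R5020 for 16 hr at 37C. Cell viability was then read by CellTiter-Glo luminescence after 30 min at room temperature in the same wells.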

The target of assay [17] is Nuclear receptor subfamily 1 group I member 2 (Homo sapiens) (UniProt O75469). Description: Human pregnane X receptor (PXR) small molecule agonists, qHTS assay (AID 1346982). Further: nearly all actives have a fitted effect of over 35% in size. Summed up: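 HepG2 PXR-Luc reporter line, 5% charcoal-stripped FBS; 5 hr pre-incubation, compound (DMSO) 24 hr at 37 C/5% CO2; ONE-Glo 30 min RT; luminescence read-out.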
Assay [18] concerns the target Nuclear receptor subfamily 1 group I member 2 (Rattus norvegicus) (UniProt Q9R1A7). Description: Rat pregnane X receptor (rPXR) activation by small molecules, qHTS assay (AID 1346983). Further: nearly all actives have a fitted effect of over 20% in size. As to conditions: rPXR luciferase reporter cells, One-Glo luminescence, 24 h; hits give high values. Summed up: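 Luminescent readout (One-Glo luciferase, 30 min room temperature) followed 24 hr compound treatment at 37 C of rPXR cells plated 2,000 per well and preincubated 5hr; qHTS format with compounds delivered in DMSO.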

Assay [19] concerns the target Nuclear receptor subfamily 1 group I member 2 (Homo sapiens) (UniProt O75469). Description: CYP3A4 induction through human pregnane X receptor (PXR) by small molecules, qHTS assay (AID 1346984). Further: nearly all actives have a fitted effect of over 40% in size. Summed up: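 HepG2-derived DPX-2 line carrying PXR plus a CYP3A4-promoter luciferase reporter; cells plated 5 hr, compound-exposed 24 hr at 37C. CYP3A4 activity probed with 3uM (final) Luciferin-IPA for 3hr, then luciferase read after One-Glo.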

Assay [20] shares this target. Description: Human pregnane X receptor (PXR) activation by small molecules, qHTS assay (AID 1346985). Further: nearly all actives have a fitted effect of over 40% in size. The gist of the method:
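DPX-2 cells (HepG2 co-transfected with a PXR response element and a CYP3A4-promoter luciferase construct) were seeded at 2,000 per well, rested 5 hr at 37C, then exposed to DMSO-dissolved compounds for 24 hr. Activation was read as luciferase luminescence.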

A number with no mark means an inactive call. Records with an inconclusive call do not appear. Activity calls are given as the source filed them. Unless noted, the call rests on the fitted dose curve; in most records, active means well fitted curve in the direction sought with a large enough effect in the repeat runs; inconclusive means weak or mixed curves; inactive means no such curve, though single readings can be large; an effect the other way counts as inactive or inconclusive.
On the % scale 0 is the no-effect control and ±100 the full control effect.

Chain of Nuclear receptor subfamily 1 group I member 2 (Homo sapiens) (O75469 whole entry, looked up): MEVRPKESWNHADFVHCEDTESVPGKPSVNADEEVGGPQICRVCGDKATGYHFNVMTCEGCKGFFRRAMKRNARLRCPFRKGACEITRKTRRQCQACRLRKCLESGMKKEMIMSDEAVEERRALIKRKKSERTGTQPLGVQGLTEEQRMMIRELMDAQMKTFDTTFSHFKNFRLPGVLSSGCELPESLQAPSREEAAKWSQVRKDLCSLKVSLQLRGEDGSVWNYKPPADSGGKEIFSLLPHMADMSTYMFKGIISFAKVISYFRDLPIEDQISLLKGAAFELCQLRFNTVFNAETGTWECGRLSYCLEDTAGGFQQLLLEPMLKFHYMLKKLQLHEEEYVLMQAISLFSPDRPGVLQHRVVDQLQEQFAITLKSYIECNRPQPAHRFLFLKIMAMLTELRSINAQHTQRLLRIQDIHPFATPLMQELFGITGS
Chain of Cytochrome P450 2D6 (Homo sapiens) (P10635 whole entry, looked up): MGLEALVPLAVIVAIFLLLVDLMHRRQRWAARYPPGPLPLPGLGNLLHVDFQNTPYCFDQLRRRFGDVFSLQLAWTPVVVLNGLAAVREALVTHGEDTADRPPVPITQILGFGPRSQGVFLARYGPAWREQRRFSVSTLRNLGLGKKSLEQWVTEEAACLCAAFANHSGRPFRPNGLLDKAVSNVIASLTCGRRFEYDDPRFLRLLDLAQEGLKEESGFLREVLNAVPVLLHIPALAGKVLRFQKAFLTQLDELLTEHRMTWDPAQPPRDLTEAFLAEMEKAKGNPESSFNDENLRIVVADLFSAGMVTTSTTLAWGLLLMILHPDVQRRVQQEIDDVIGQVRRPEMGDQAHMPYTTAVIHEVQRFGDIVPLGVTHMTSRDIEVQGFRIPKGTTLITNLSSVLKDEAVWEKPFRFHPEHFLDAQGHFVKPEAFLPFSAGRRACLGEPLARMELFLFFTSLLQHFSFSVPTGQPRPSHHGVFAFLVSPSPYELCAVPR
Chain of Thyrotropin-releasing hormone receptor (Homo sapiens) (P34981 whole entry, looked up): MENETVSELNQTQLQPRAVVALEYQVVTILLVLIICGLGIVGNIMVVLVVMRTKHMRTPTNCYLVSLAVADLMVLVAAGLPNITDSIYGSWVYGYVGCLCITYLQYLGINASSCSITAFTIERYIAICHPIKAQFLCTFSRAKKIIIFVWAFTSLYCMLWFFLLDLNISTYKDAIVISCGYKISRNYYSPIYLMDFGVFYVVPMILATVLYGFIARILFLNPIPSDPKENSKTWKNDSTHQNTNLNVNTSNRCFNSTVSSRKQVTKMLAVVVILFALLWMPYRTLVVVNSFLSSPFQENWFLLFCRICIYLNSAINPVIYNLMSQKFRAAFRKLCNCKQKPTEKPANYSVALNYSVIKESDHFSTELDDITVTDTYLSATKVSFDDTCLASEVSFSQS
Chain of Progesterone receptor (Homo sapiens) (P06401 whole entry, looked up): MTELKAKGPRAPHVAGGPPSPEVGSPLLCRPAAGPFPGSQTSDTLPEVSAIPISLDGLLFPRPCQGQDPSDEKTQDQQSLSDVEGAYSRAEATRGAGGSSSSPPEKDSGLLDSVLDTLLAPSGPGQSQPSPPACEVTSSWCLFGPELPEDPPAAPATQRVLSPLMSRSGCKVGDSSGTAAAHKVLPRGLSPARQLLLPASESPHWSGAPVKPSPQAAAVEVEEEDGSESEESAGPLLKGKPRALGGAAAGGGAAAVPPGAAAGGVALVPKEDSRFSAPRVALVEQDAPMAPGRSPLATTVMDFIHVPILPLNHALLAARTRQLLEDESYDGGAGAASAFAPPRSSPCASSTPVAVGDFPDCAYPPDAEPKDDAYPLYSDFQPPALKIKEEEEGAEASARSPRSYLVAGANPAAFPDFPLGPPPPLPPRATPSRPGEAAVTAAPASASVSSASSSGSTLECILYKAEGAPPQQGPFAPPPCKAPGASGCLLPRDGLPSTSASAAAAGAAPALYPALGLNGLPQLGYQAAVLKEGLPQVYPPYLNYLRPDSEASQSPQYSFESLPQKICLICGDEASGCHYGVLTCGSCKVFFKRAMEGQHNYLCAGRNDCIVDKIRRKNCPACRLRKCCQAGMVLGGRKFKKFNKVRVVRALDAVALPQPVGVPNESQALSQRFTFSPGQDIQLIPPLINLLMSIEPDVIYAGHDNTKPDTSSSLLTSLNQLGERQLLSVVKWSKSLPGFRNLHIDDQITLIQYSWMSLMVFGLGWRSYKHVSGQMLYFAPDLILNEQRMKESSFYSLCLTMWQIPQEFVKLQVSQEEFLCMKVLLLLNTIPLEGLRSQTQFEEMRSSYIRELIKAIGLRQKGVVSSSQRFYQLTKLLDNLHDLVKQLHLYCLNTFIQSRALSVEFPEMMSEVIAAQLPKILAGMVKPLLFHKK
Chain of Nuclear receptor subfamily 1 group I member 2 (Rattus norvegicus) (Q9R1A7 whole entry, looked up): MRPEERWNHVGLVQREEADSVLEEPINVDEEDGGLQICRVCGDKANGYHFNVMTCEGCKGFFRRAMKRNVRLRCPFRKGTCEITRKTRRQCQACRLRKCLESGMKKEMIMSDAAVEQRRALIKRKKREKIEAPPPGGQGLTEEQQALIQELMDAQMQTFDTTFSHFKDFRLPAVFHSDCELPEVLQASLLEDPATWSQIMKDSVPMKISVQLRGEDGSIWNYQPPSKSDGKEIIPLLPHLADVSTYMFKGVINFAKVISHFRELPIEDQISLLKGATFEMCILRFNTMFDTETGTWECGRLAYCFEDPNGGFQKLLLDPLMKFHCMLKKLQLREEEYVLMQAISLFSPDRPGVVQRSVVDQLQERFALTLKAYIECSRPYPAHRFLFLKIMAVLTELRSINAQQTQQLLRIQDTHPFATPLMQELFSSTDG

As for `OCc1cccc(Oc2ccccc2)c1`, the Potency result in assay [1], in [2], in assay [10], in assay [11], in [12] and in [14] was “inactive” in each case. For the same compound, the results for the Potency in assay [3] and in assay [15] were 54.5 µM (active) and 28.7 µM (active), respectively. The call in [4], in [5], in assay [6], in assay [7], in assay [8] and in assay [9] was inactive. Also, the call in [13] was inactive.

Regarding `CC(=O)OCCOC(C)=O`, the Potency result in assay [1], in assay [2], in assay [3], in assay [10], in assay [11] and in assay [12] was “inactive” each time. Moreover, the Potency result in assay [14] and in [15] was “inactive” each time. For the same compound, the call in assay [16], in [4], in assay [5], in assay [6], in assay [7] and in assay [8] was inactive. The compound was called inactive in [9] and in assay [13].

On to `Cc1ccc([N+](=O)[O-])cc1S(=O)(=O)O`, for which the Potency result in assay [1], in assay [2], in [3], in assay [10], in assay [11] and in assay [12] was “inactive” in each case. In addition, the Potency entry in assay [14] and in assay [17] was “inactive” in each case. Besides, the compound was called inactive in [16], in [4], in assay [5], in assay [6], in [7] and in assay [8]. Further, the compound was classed as inactive in assay [9] and in assay [13]. Besides, in assay [15], the Potency is 39.2 µM (active).

`CCCOC(=O)c1ccccc1`: the Potency result in [1], in assay [2], in assay [3], in assay [10], in [11] and in assay [12] was “inactive” throughout. In addition, the Potency result in [14], in [17], in [19] and in [15] was “inactive” throughout. Also, the call in [16], in assay [4], in [5], in [6], in assay [7] and in assay [8] was inactive. Also, the compound was called inactive in assay [9], in [13] and in assay [20]. Also, the max activation in [18] was -6.55%.
